Data on 21 compounds can be found in PubChem BioAssay (NCATS).

Test in all cases: qHTS profiling for inhibitors of Plasmodium falciparum proliferation (AID 504749); also: nearly all actives have a fitted effect of over 60% in size
Holding throughout (details): P. falciparum in erythrocytes, SYBR Green DNA, 72 h; series mostly up to 28.7 µM

In one assay the test system is C2A. In a few lines: (§1)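 Fluorescence of SYBR Green-bound parasite DNA, read at 485/535 nm, served as the growth measure. Infected erythrocytes were cultured with compound 72 h; artemisinin (0.29 uM) and DMSO wells defined the normalization range.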
For a further assay, the system named is CP185. In a few lines: as §1
Another assay concerns CP191. In a few lines: as §1
The test system of a further assay is CP192. A digest of the protocol: as §1
A further assay deals with CP194. A digest of the protocol:
as §1

For another assay, the system named is CP201. A digest of the protocol: as §1
For a further assay, the system named is CP203. In a few lines: as §1
The next assay deals with CP211. In a few lines:
as §1

In the next assay the test system is CP215. In a few lines: as §1
For another assay, the system named is CP217. In a few lines: as §1

SMILES strings stand for the structures. Records with an inconclusive call do not appear. Calls of active or inactive are those of the source. Calls follow the shape of the dose curve; as a rule, active = well fitted inhibition curve with a large enough effect; inconclusive = small, poorly fitted or top-dose-only effect; inactive = flat fitted curve, though single readings scatter.
Potency is read from the fitted curve at half-maximal effect.

With `O=C(CCNNC(=O)c1ccncc1)NCc1ccccc1`, the Potency result with C2A, in the assay with CP185, in the assay on CP191, in the assay with CP192, in the assay on CP194 and in the assay with CP201 was “inactive” throughout. Besides, the Potency entry in the assay with CP203, in the assay on CP211, with CP215 and with CP217 was “inactive” in each case.
`c1cnc(N2CCN(Cc3ccc4c(c3)OCO4)CC2)nc1`: the Potency result with C2A, in the assay with CP185, with CP191, in the assay on CP192, with CP194 and with CP201 was “inactive” in each case. Further, the Potency result with CP203, in the assay with CP211, with CP215 and in the assay with CP217 was “inactive” each time.
As to `COC(=O)C1=C(C)NC(C)=C(C(=O)OC(C)(C)CN(C)CCC(c2ccccc2)c2ccccc2)C1c1cccc([N+](=O)[O-])c1` (configuration not stated), the Potency in the assay on C2A is 4.47 µM (active); with CP185, 5.01 µM (active); in the assay on CP191, 3.16 µM (active); in the assay with CP192 it was 9.53 µM (active); in the assay on CP194, 3.79 µM (active); in the assay with CP201 it was 6.01 µM (active). For the same compound, the Potency in the assay with CP203 is 4.26 µM (active); in the assay on CP211 it was 4.78 µM (active); with CP215, 4.78 µM (active); in the assay with CP217, 3.16 µM (active).
For the compound `O=C(O)CN(CCOCCOCCN(CC(=O)O)CC(=O)O)CC(=O)O`, the Potency result in the assay with C2A, in the assay on CP185, in the assay on CP191, in the assay on CP192, in the assay on CP194 and with CP201 was “inactive” in each case. Further, the Potency entry in the assay on CP203, with CP211, in the assay with CP215 and in the assay on CP217 was “inactive” each time.
On to `CN1CCN(C2=Nc3ccccc3Oc3ccc(Cl)cc32)CC1`, for which the Potency entry in the assay with C2A, with CP185, in the assay with CP191, in the assay with CP192, in the assay on CP194 and with CP201 was “inactive” each time. Also, the Potency result in the assay on CP203, in the assay on CP211, in the assay on CP215 and in the assay with CP217 was “inactive” each time.
On to `FC(F)(F)c1ccccc1-n1ccnc1`, for which the Potency result in the assay with C2A, in the assay with CP185, in the assay with CP191, in the assay with CP192, with CP194 and in the assay with CP201 was “inactive” throughout. Also, the Potency result with CP203, in the assay with CP211, with CP215 and in the assay with CP217 was “inactive” in each case.
On to `C[N+](C)(C)CCCCCCCCCC[N+](C)(C)C`, for which the Potency in the assay with C2A is 5.62 µM (active); in the assay on CP185, 4.47 µM (active); in the assay with CP191, 3.55 µM (active); in the assay with CP192, 1.9 µM (active); in the assay on CP194, 2.13 µM (active); in the assay with CP201, 3.38 µM (active). Moreover, the Potency was 1.69 µM (active) in the assay on CP203, 1.69 µM (active) with CP211, 4.26 µM (active) in the assay with CP215 and 3.55 µM (active) in the assay on CP217.
For the compound `C#CCN(C)CCCOc1ccc(Cl)cc1Cl`, the Potency entry in the assay with C2A, with CP185, with CP191, with CP192, with CP194 and in the assay with CP201 was “inactive” each time. The Potency result in the assay on CP203, in the assay with CP211, in the assay on CP215 and with CP217 was “inactive” in each case.
Regarding `Nc1c2c(nc3ccccc13)CCCC2O` (configuration not stated), the Potency entry in the assay on C2A, with CP185, in the assay on CP191, with CP192, with CP194 and with CP201 was “inactive” throughout. Besides, the Potency result in the assay with CP203, in the assay with CP211, in the assay with CP215 and with CP217 was “inactive” throughout.
Regarding `CCO/C([O-])=N/c1c[n+](N2CCOCC2)no1`, the Potency result with C2A, in the assay with CP185, in the assay on CP191, with CP192, with CP194 and with CP201 was “inactive” in each case. The Potency result in the assay with CP203, with CP211, in the assay on CP215 and with CP217 was “inactive” throughout.
Take `CC(C(=O)O)c1ccc(CC2CCCC2=O)cc1` (configuration not stated): the Potency result in the assay with C2A, in the assay on CP185, in the assay on CP191, in the assay with CP192, in the assay on CP194 and in the assay with CP201 was “inactive” each time. Moreover, the Potency entry with CP203, in the assay on CP211, with CP215 and in the assay with CP217 was “inactive” each time.
`O=C1CC2(CCCC2)CC(=O)N1CCCCN1CCN(c2ncccn2)CC1`: the Potency result in the assay with C2A, in the assay on CP185, with CP191, in the assay with CP192, in the assay with CP194 and in the assay with CP201 was “inactive” in each case. The Potency result in the assay with CP203, in the assay on CP211, with CP215 and in the assay with CP217 was “inactive” each time.
For the compound `CCn1ccnc1CC1COc2ccccc2O1` (configuration not stated), the Potency result in the assay with C2A, in the assay with CP185, with CP191, in the assay with CP192, with CP194 and in the assay with CP201 was “inactive” each time. Besides, the Potency result with CP203, in the assay on CP211, with CP215 and with CP217 was “inactive” each time.
Turning to `Cc1nnc(SCC2=C(C(=O)O)N3C(=O)[C@@H](NC(=O)Cn4cnnn4)[C@H]3SC2)s1`, the Potency result in the assay with C2A, in the assay on CP185, in the assay on CP191, in the assay on CP192, in the assay on CP194 and with CP201 was “inactive” in each case. The Potency result in the assay with CP203, in the assay with CP211, in the assay on CP215 and in the assay on CP217 was “inactive” throughout.
In the case of `Cc1ccc(=O)n(-c2ccccc2)c1`, the Potency entry in the assay with C2A, with CP185, in the assay on CP191, in the assay on CP192, with CP194 and with CP201 was “inactive” throughout. The Potency result in the assay on CP203, in the assay with CP211, in the assay with CP215 and with CP217 was “inactive” in each case.
In the case of `CCN(CC)CCNC(=O)c1ccc(NC(C)=O)cc1`, the Potency result in the assay on C2A, with CP185, in the assay on CP191, in the assay with CP192, with CP194 and in the assay with CP201 was “inactive” throughout. Moreover, the Potency result in the assay with CP203, in the assay on CP211, in the assay with CP215 and with CP217 was “inactive” each time.
In the case of `CCOC(=O)C1=C(C)NC(C)=C(C(=O)OC)C1c1cccc(Cl)c1Cl` (configuration not stated), the Potency result in the assay with C2A, in the assay on CP185, in the assay with CP191, in the assay with CP192, with CP201 and in the assay with CP211 was “inactive” each time. Also, the Potency entry with CP217 was “inactive”.
Turning to `CCCCCN(CCCCC)C(=O)C(CCC(=O)O)NC(=O)c1ccc(Cl)c(Cl)c1` (configuration not stated), the Potency entry with C2A, in the assay on CP185, with CP191, in the assay with CP192, in the assay on CP194 and in the assay on CP201 was “inactive” throughout. Further, the Potency result in the assay with CP211, in the assay with CP215 and with CP217 was “inactive” each time.
Regarding `C[N+](C)(C)CCOC(=O)CCC(=O)OCC[N+](C)(C)C`, the Potency entry in the assay with C2A, with CP185, in the assay on CP191, in the assay with CP192, in the assay with CP194 and with CP201 was “inactive” in each case. In addition, the Potency entry with CP211, in the assay on CP215 and with CP217 was “inactive” in each case.
On to `CN(C)C(=O)Oc1cccc([N+](C)(C)C)c1`, for which the Potency entry in the assay with C2A, in the assay with CP185, in the assay on CP191, with CP192, in the assay with CP194 and in the assay on CP201 was “inactive” each time. In addition, the Potency result with CP211 and in the assay on CP217 was “inactive” throughout.
For the compound `CC[N+](C)(C)c1cccc(O)c1`, the Potency result in the assay with C2A, in the assay with CP185, with CP191, in the assay on CP192, in the assay with CP194 and in the assay on CP201 was “inactive” throughout. Also, the Potency entry in the assay on CP203, in the assay with CP211 and in the assay on CP217 was “inactive” throughout.
